According to PubChem BioAssay (Tox21):
Inconclusive results are not listed. The source made the active and inactive calls. Unless noted, calls follow the shape of the dose curve; as a rule, active = well fitted curve in the direction sought with a large enough effect in the repeat runs; inconclusive = weak or mixed curves; inactive = no such curve, though single readings can be large; an effect the other way counts as inactive or inconclusive.

Key:
[1] = qHTS assay to identify small molecule agonists of the RXR signaling pathway - cell viability counter screen (AID 1159529); also: nearly all actives have a fitted effect of over 50% in size; also: potency is read from the fitted curve at half-maximal effect
Method in brief: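 CellTiter-Glo luminescence gave viability in the wells also read for beta-lactamase. Cells (RXR-alpha-UAS-bla HEK 293T, 2% charcoal-stripped FBS medium) had 5 hr plating, then 16 hr compound exposure at 37 C; tetraoctyl ammonium bromide served as positive control.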

[2] = qHTS assay to identify small molecule antagonists of the retinoid acid receptor (RAR) signaling pathway - cell viability counter screen (AID 1159551); also: nearly all actives have a fitted effect of over 35% in size
Method in brief: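 Measured by luminescent ATP detection, viability reflects C3RL4 cells treated 6 h at 37 C with test chemicals in the presence of 1 uM (final) retinol.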

[3] = qHTS assay to identify small molecule antagonists of the retinoic acid receptor (RAR) signaling pathway (AID 1159552; also: nearly all actives have a fitted effect of over 50% in size)
Method in brief: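 Luminescent RARE reporter read-out in C3RL4 cells: 6 hr co-treatment at 37 C of test compounds with retinol at 1 uM final. Cells plated overnight beforehand; luciferase reagent incubated 30 min at room temperature before reading.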

[4] = qHTS assay to identify small molecule agonists of the retinoic acid receptor (RAR) signaling pathway (AID 1159553); settings: C3RL4 RARE luciferase reporter, agonist, 6 h; activation: at 73.3 µM (top of the series) unless noted; also: potency is read from the fitted curve at half-maximal effect
Method in brief: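 6 hr compound exposure (DMSO vehicle) of overnight-plated C3RL4 RARE-luc cells at 37 C; luminescence quantified after 30 min RT with luciferase reagent.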

[5] = qHTS assay to identify small molecule antagonists of the estrogen related receptor (ERR) signaling pathway from Tox21 library - cell viability counter screen (AID 1224834); also: nearly all actives have a fitted effect of over 30% in size; also: potency is read from the fitted curve at half-maximal effect
Method in brief: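 Seeded ERR cells were rested 6 h at 37 C/5% CO2 before compounds, positive and negative controls or DMSO were added. Incubation continued for 17.5 h, and viability was then quantified by CellTiter-Fluor fluorescence.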

[6] = biological target: Luciferin 4-monooxygenase (Photinus pyralis) (UniProt P08659); test: qHTS assay to identify small molecule inhibitors of firefly luciferase (AID 1224835); also: nearly all actives have a fitted effect of over 25% in size; also: potency is read from the fitted curve at half-maximal effect
Sequence of Luciferin 4-monooxygenase (Photinus pyralis) (P08659 whole entry, looked up): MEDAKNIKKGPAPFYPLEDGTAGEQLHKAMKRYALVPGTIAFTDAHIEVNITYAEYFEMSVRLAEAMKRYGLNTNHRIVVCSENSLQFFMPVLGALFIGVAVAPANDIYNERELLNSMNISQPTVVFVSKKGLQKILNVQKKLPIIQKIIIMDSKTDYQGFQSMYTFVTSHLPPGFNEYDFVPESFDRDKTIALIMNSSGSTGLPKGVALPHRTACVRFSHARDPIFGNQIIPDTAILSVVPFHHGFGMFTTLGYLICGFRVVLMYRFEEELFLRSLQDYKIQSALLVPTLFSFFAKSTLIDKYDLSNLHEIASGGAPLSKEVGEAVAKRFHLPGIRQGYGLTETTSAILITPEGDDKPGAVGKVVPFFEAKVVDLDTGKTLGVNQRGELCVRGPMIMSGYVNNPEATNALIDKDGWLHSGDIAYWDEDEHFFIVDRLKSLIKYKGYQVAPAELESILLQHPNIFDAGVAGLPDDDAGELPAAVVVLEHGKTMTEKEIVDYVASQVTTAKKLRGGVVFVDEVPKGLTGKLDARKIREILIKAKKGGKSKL
Method in brief: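 Quantitative HTS format; KM concentrations of both substrates. Purified P. pyralis FLuc activity quantified from luminescence images.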

[7] = qHTS assay to identify small molecule agonists of the constitutive androstane receptor (CAR) signaling pathway - cell viability counter screen (AID 1224836); also: nearly all actives have a fitted effect of over 45% in size; also: potency is read from the fitted curve at half-maximal effect
Method in brief: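 Cell viability multiplexed with the CAR agonist screen: CellTiter-Fluor fluorescence after 23 hr at 37 C. HepG2-CYP2B6-hCAR cells got compounds at 15 concentrations with PK11195 at 0.75 uM final.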

[8] = qHTS assay to identify small molecule antagonists of the constitutive androstane receptor (CAR) signaling pathway - cell viability counter screen (AID 1224837); also: nearly all actives have a fitted effect of over 45% in size
Method in brief: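 To flag cytotoxic false antagonists, HepG2 hCAR/CYP2B6-2.2kb cells were treated 23 hr with 15-concentration compound series and 50 nM CITCO at 37 C/5% CO2; CellTiter-Fluor fluorescence was the measured end point.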

[9] = qHTS assay to identify small molecule antagonists of the estrogen related receptor signaling pathway with the pleiotropic PPARgamma coactivator (PGC) from Tox21 10K library - cell viability counter screen (AID 1224840; active = well fitted cell-killing curve with a large enough effect in the repeat runs, not every such curve was filed as active; also: nearly all actives have a fitted effect of over 40% in size; also: potency is read from the fitted curve at half-maximal effect)
Method in brief: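 Seeded PGC/ERR cells (2,000/well, 6 h, 37 C/5% CO2) get compound by pin tool; 17.5 h incubation at 37 C; CellTiter-Fluor added, 30 min, fluorescence measured.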

[10] = biological target: Nuclear receptor subfamily 1 group I member 3 (Homo sapiens) (UniProt Q14994); test: qHTS assay to identify small molecule antagonists of the constitutive androstane receptor (CAR) signaling pathway (AID 1224838);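 also: HepG2 cells stably expressing hCAR with CYP2B6 luciferase reporter stimulated by CITCO; nearly all actives have a fitted effect of over 40% in size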
Sequence of Nuclear receptor subfamily 1 group I member 3 (Homo sapiens) (Q14994 whole entry, looked up): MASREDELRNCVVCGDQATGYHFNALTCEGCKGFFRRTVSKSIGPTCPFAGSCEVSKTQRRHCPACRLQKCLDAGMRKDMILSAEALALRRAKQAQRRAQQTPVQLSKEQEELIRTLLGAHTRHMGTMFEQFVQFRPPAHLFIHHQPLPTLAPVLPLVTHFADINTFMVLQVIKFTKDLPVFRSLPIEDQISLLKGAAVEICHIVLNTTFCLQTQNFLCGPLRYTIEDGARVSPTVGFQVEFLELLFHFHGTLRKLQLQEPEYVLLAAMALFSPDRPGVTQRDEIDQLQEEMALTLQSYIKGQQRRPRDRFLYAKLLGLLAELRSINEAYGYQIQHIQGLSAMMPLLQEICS
Method in brief: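 Human hepatoma HepG2 cells expressing hCAR and a CYP2B6 promoter (2.2 kb) luciferase construct; compound titration (15 points) with 50 nM CITCO final, 24 h at 37 C/5% CO2; luminescence via ONE-Glo after 30 min at room temperature.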

[11] = biological target: Thyrotropin receptor (Homo sapiens) (UniProt P16473); test: qHTS assay to identify small molecule agonists of the thyroid stimulating hormone receptor (TSHR) signaling pathway (AID 1224843; calls by dose curve; also: nearly all actives have a fitted effect of over 45% in size)
Sequence of Thyrotropin receptor (Homo sapiens) (P16473 whole entry, looked up): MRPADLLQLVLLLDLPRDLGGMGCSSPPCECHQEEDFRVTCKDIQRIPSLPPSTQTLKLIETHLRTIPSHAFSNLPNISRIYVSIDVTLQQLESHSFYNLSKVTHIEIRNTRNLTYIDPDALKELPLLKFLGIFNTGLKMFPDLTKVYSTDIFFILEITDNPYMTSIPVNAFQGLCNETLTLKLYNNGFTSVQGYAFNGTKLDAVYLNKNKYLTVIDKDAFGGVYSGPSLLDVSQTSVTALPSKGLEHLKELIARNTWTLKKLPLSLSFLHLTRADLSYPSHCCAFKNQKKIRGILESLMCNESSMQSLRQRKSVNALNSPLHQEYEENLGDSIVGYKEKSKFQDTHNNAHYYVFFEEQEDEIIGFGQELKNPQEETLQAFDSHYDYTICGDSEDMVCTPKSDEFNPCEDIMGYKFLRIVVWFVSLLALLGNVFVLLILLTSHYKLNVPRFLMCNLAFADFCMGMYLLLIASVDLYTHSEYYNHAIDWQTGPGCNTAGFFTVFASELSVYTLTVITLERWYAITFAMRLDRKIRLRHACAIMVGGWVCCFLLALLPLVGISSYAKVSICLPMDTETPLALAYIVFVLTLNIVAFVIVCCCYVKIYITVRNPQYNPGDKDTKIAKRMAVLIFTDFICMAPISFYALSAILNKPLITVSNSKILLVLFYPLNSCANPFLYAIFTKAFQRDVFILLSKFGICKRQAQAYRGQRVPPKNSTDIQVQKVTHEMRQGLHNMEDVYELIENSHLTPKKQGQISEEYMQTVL
Method in brief: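 Using 15 concentrations per compound in triplicate, cAMP production was monitored in TSHR-HEK293 cells after 30 min compound incubation at RT; HTRF reagents followed, with fluorescence intensity recorded after 1 h.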

[12] = biological target: Nuclear receptor subfamily 1 group I member 3 (Homo sapiens) (UniProt Q14994); test: qHTS assay to identify small molecule agonists of the constitutive androstane receptor (CAR) signaling pathway (AID 1224839); also: nearly all actives have a fitted effect of over 15% in size; also: potency is read from the fitted curve at half-maximal effect;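 as to activation: HepG2 cells stably carrying human CAR and a CYP2B6 luciferase reporter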
Method in brief: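 Luminescent ONE-Glo read-out after 24 hr, 37 C exposure of double-stable HepG2-CYP2B6-hCAR reporter cells to a 15-point compound series, in the presence of 0.75 uM PK11195 (final).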

[13] = qHTS assay to identify small molecule antagonists of the estrogen related receptor signaling pathway with the pleiotropic PPARgamma coactivator (PGC) from Tox21 10K library (AID 1224841; call rule not given here; also: actives are mostly falling curves and most rising ones were filed inactive; nearly all actives have a fitted effect of over 50% in size)
Method in brief: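 Test chemicals dissolved in DMSO were applied to pre-incubated (6 h) PGC/ERR cells at 2,000 cells/well for an 18 h, 37 C treatment; reporter luminescence was then read using One-Glo.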

[14] = qHTS assay to identify small molecule agonists of the estrogen related receptor signaling pathway with the pleiotropic PPARgamma coactivator (PGC) from Tox21 10K library (AID 1224842); also: nearly all actives have a fitted effect of over 15% in size; also: potency is read from the fitted curve at half-maximal effect
Method in brief: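 PGC/ERR reporter cells (NTP line) were seeded 2,000 per well, rested 6 h at 37 C/5% CO2, then pin-dosed with compounds in DMSO for 18 h at 37 C; luciferase read by One-Glo luminescence after 30 min at room temperature.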
% is scaled to controls: 0 for no effect and ±100 for the full control effect.

Cc1ccc(O)c(N)c1
inactive: Potency [1] | Potency [2] | Potency [3] | Potency [7] | Potency [8] | Potency [9]
active: Potency [4] 21.7 µM | Potency [5] 61.2 µM | Potency [6] 31.8 µM

CC(C)(C)CC(C)(C)c1ccc(Nc2ccc(C(C)(C)CC(C)(C)C)cc2)cc1
inactive: activity change, negative = cytotoxicity [1] 2.3% [at 6.97 µM] | activity change, negative = cytotoxicity [2] 0.648% [at 8.39 µM] | activity, negative = inhibition [3] -23.1% [at 8.39 µM] | activation [4] -3.08% [at 8.36 µM] | viability change, negative = cytotoxic [5] 0.525% [at 8.39 µM] | activity change, negative = inhibition [6] -2.16% [at 10.5 µM] | viability change, negative = cytotoxic [7] -0.428% [at 8.39 µM] | activity change, negative = cytotoxicity [8] 7.27% [at 8.39 µM] | activity, negative = inhibition [10] 33.1% [at 8.39 µM] | viability change, negative = cytotoxic [9] -0.792% [at 8.39 µM] | activation [11] 21.9% [at 8.39 µM]

Cc1ccc(-c2ccccc2)cc1
inactive: Potency [1] | Potency [2] | Potency [3] | Potency [4] | Potency [5] | Potency [7] | Potency [10] | Potency [12] | Potency [9] | Potency [13] | Potency [11]

OC12N=C(c3ccccc3)SC1Cc1cc(Cl)ccc12 (stereo not given)
inactive: Potency [2] | Potency [3] | Potency [7] | Potency [8] | Potency [13]
active: Potency [1] 54.9 µM | Potency [4] 1.22 µM | Potency [6] 35.6 µM | Potency [14] 8.63 µM

O=C1OC2(c3ccc(O)cc3Oc3cc(O)ccc32)c2ccc(N=C=S)cc21
inactive: Potency [1] | Potency [2] | Potency [3] | Potency [4] | Potency [5] | Potency [6] | Potency [9] | Potency [11]

O=C(O)CCN(C1(C(=O)NO)CCCC1)S(=O)(=O)c1ccc(Oc2ccc(F)cc2)cc1
inactive: Potency [1] | Potency [2] | Potency [3] | Potency [4] | Potency [5] | Potency [6] | Potency [7] | Potency [10] | Potency [12] | Potency [9] | Potency [13] | Potency [11]

CC(C)CCOC(=O)/C=C/c1ccccc1
active: Potency [4] 10.9 µM | Potency [6] 8 µM
inactive: Potency [1] | Potency [2] | Potency [3] | Potency [5] | Potency [7] | Potency [8] | Potency [10] | Potency [9] | Potency [11]

O[C@@H]([C@H](O)[C@H](O)CBr)[C@H](O)CBr
inactive: Potency [1] | Potency [2] | Potency [3] | Potency [4] | Potency [5] | Potency [6] | Potency [7] | Potency [9] | Potency [11]

C=CCn1c(=O)n(CC=C)c(=O)n(CC=C)c1=O
inactive: Potency [1] | Potency [2] | Potency [3] | Potency [4] | Potency [5] | Potency [6] | Potency [7] | Potency [9] | Potency [11]

COC(=O)c1ccccc1C
inactive: Potency [1] | Potency [2] | Potency [3] | Potency [4] | Potency [5] | Potency [6] | Potency [7] | Potency [8] | Potency [9] | Potency [13] | Potency [14] | Potency [11]

CCCC[P+](C)(CCCC)CCCC
inactive: Potency [1] | Potency [2] | Potency [3] | Potency [4] | Potency [5] | Potency [6] | Potency [7] | Potency [10] | Potency [12] | Potency [9] | Potency [11]

Cc1ccc(N/N=c2\c(=O)cc/c(=N\Nc3ccc(S(=O)(=O)O)cc3)c2=O)c(C)c1
inactive: Potency [1] | Potency [2] | Potency [3] | Potency [4] | Potency [10] | Potency [12] | Potency [11]
active: Potency [5] 30.6 µM | Potency [6] 28.3 µM | Potency [7] 30.6 µM | Potency [9] 30.6 µM

O=C(/C=C/c1ccc(O)c(O)c1)O[C@@H](C(=O)O)[C@@H](OC(=O)/C=C/c1ccc(O)c(O)c1)C(=O)O
inactive: Potency [1] | Potency [2] | Potency [3] | Potency [4] | Potency [7] | Potency [10] | Potency [12] | Potency [9]

COC(C)=O
inactive: Potency [1] | Potency [2] | Potency [3] | Potency [4] | Potency [5] | Potency [6] | Potency [7] | Potency [10] | Potency [12] | Potency [9]

CC(C)(c1cc(Br)c(OCC(Br)CBr)c(Br)c1)c1cc(Br)c(OCC(Br)CBr)c(Br)c1 (stereo not given)
inactive: Potency [1] | Potency [2] | Potency [3] | Potency [4] | Potency [5] | Potency [6] | Potency [7] | Potency [8] | Potency [9] | Potency [13] | Potency [14] | Potency [11]

O=C(O)c1cc(N=Nc2ccc([N+](=O)[O-])cc2)ccc1O
inactive: Potency [1] | Potency [2] | Potency [3] | Potency [10] | Potency [13] | Potency [11]
active: Potency [4] 6.73 µM | Potency [5] 47.7 µM | Potency [6] 0.878 µM | Potency [12] 0.673 µM

CCOC(=O)Cn1cccc1-c1nc(-c2ccc(OC)cc2)c(-c2ccc(OC)cc2)s1
inactive: Potency [1] | Potency [2] | Potency [3] | Potency [4] | Potency [5] | Potency [6] | Potency [7] | Potency [8] | Potency [10] | Potency [9]

O=c1[nH]c(=O)n([C@H]2C[C@H](O)[C@@H](CO)O2)cc1F
inactive: Potency [1] | Potency [2] | Potency [3] | Potency [4] | Potency [5] | Potency [6] | Potency [7] | Potency [8] | Potency [9] | Potency [11]

CCCCCc1ccc(Cl)cc1
inactive: Potency [1] | Potency [2] | Potency [3] | Potency [4] | Potency [5] | Potency [6] | Potency [7] | Potency [8] | Potency [9] | Potency [13] | Potency [11]

O=S(=O)(O)c1ccc(Nc2nc(Nc3ccc(/C=C/c4ccc(Nc5nc(Nc6ccc(S(=O)(=O)O)cc6)nc(N(CCO)CCO)n5)cc4S(=O)(=O)O)c(S(=O)(=O)O)c3)nc(N(CCO)CCO)n2)cc1
inactive: Potency [1] | Potency [2] | Potency [3] | Potency [4] | Potency [5] | Potency [6] | Potency [7] | Potency [8] | Potency [9] | Potency [13] | Potency [11]
